Measurements reported in ChEMBL document CHEMBL4513146, “CO-ADD screening of Karazin Kharkiv National University (Ukraine) compounds”.
Entries with a potency or affinity are not part of this list.

What was measured:
[1] = test system: Klebsiella pneumoniae; conditions: Concentration 32 ug.mL-1;; ASSAY_TEST Inhibition of Bacterial Growth; detection method Absorption (OD600); MEDIA CAMHB; plate type 384well; NBS; CORNING #3640; time 18 hr
[2] = test system: Candida albicans; conditions: Concentration 32 ug.mL-1; ASSAY_TEST Inhibition of Fungal Growth; detection method Absorption (OD530)
[3] = test system: Cryptococcus neoformans; conditions: Concentration 32 ug.mL-1; ASSAY_TEST Inhibition of Fungal Growth; detection method Resazurin; Absorption (OD600-OD570); plate type 384well; NBS; CORNING #3640

| Compound | Inhibition [1] [%] | Inhibition [2] [%] | Inhibition [3] [%] |
| --- | --- | --- | --- |
| COc1ccc(CN(c2ccc(F)c(F)c2)S(=O)(=O)c2ccc3nncn3c2)cc1 | 12.63 | 0.74 | -4.76 |
| CCOc1ccc(C(=O)CSc2nnc3c(=O)n(-c4ccc(OCC)cc4)ccn23)cc1 | 14.22 | 5.82 | -6.09 |
| COc1ccc(CN(c2cc(C)cc(C)c2)S(=O)(=O)c2cccn3c(C)nnc23)cc1 | -1.14 | 2.31 | -5.62 |
| Cc1ccc(NC(=O)Cn2nc3c(SCc4ccccc4)nccn3c2=O)cc1C | 8.81 | 15.8 | -18.48 |
| Cc1cccc(CN(c2ccc(C(C)C)cc2)S(=O)(=O)c2cccn3c(C)nnc23)c1 | 9.59 | 3.05 | -9.59 |
| O=C(Cn1nc2ccc(-c3ccc(Cl)cc3)nn2c1=O)N1CCN(c2ccccc2F)CC1 | 1.3 | 2.81 | -11.05 |
| COc1cccc(-n2ccn3c(SCC(=O)c4cc(C)c(C)cc4C)nnc3c2=O)c1 | 11.25 | 2.17 | -10.44 |
| Cc1cc(F)ccc1NC(=O)Cn1nc2c(SCc3ccc(Cl)cc3)nccn2c1=O | 8.05 | 13.65 | -20.69 |
| COc1ccc(C(=O)CSc2nnc3c(=O)n(-c4ccc(F)c(F)c4)ccn23)cc1OC | 11.04 | 3.34 | -3.67 |
| COc1ccccc1-n1ccn2c(SCc3ccccc3F)nnc2c1=O | 11.1 | 2.31 | -5.25 |
| O=S(=O)(c1ccc2nncn2c1)N(Cc1cccc(Cl)c1)c1ccc2c(c1)OCO2 | 8.88 | 1.66 | -13.77 |
| Cc1ccc(NC(=O)Cn2nc3c(Sc4cccc(F)c4)nccn3c2=O)cc1F | 11.17 | 0.17 | -11.09 |
| COc1ccc(Cl)cc1NC(=O)Cn1nc2c3cc(-c4ccc(C)c(C)c4)nn3ccn2c1=O | -20.97 | 12.28 | -11.29 |
| O=C(Cn1nc2c(N3CCSCC3)nc3ccccc3n2c1=O)NCc1ccccc1 | 13.9 | 0.65 | -23.77 |
| O=S(=O)(c1ccc2nncn2c1)N(Cc1ccccc1F)c1cccc(F)c1 | -5.56 | 2.89 | -8.33 |
| Cc1ccc(NC(=O)CSc2nnc3c4cc(-c5ccccc5)nn4ccn23)c(C)c1 | -1.1 | 4.18 | -18.24 |
| O=C(Cn1nc2c(SC3CCCCC3)nccn2c1=O)N1CCN(c2ccc(F)cc2)CC1 | 10.98 | 0.3 | -4.89 |
| Cc1ccc(C)c(S(=O)(=O)Nc2ccc3nncn3n2)c1 | 4.11 | 0.56 | -3.83 |
| CCc1nnc2ccc(S(=O)(=O)N(Cc3ccc(F)cc3)c3ccccc3)cn12 | -0.12 | -0.14 | -7.1 |
| O=C(Cn1nc2c(SC3CCCCC3)nccn2c1=O)N1CCN(c2ccccc2)CC1 | 7.42 | 1.71 | -1.45 |
| COc1ccc(-c2cc3c4nnc(SCC(=O)Nc5cc(Cl)ccc5C)n4ccn3n2)cc1 | 0.68 | 28.62 | -34.55 |
